From PubChem BioAssay AID1159580 (chemical genetic matrix, 2015)
The whole screen tested about 5,500 compounds, of which about 2,000 (36%) were called active. Another 18% or so got no clear call; they are omitted. Rule as the data show it: active = normalized growth mostly below about 0.91 (no sharp cut-off); inconclusive = no clear call, values can overlap the other calls; inactive = mostly above about 0.92. The list shows a part of the results.

Assay: chemical genetic growth profiling, strain panel (AID 1159580);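 also: tested at 20 µM; growth read once vehicle control cultures reached saturation at 30 °C; 1 = growth at the plate median or of vehicle wells; lower values mean less growth of the strain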
Details: growth OD

Measured: normalized growth

COc1cc2cc[n+]3cc4c(OC)c(OC)ccc4cc3c2cc1OC
inactive: S. cerevisiae deletion strains, locus YJR075W, strain HOC1, active compounds read low 0.979 | S. cerevisiae deletion strains, locus YKL009W, strain mrt4, active compounds read low 0.965 | S. cerevisiae deletion strains, locus YKL068W, active compounds read low 0.963 | S. cerevisiae deletion strains, locus YKL085W, strain MDH1 (second series), active compounds read low 0.992 | S. cerevisiae deletion strains, locus YKL085W, strain MDH1, active compounds read low 0.992 | S. cerevisiae deletion strains, locus YKL160W, strain elf1, active compounds read low 0.976 | S. cerevisiae deletion strains, locus YKL190W, strain CNB1, active compounds read low 0.982 | S. cerevisiae deletion strains, locus YKR001C, strain vps1, active compounds read low 0.99 | S. cerevisiae deletion strains, locus YKR026C, strain gcn3, active compounds read low 0.985 | S. cerevisiae deletion strains, locus YKR091W, strain srl3, active compounds read low 0.976 | S. cerevisiae deletion strains, locus YLL001W, strain dnm1, active compounds read low 0.965 | S. cerevisiae deletion strains, locus YLL026W, active compounds read low 0.97 | S. cerevisiae deletion strains, locus YLL041C, strain sdh2, active compounds read low 0.99 | S. cerevisiae deletion strains, locus YLR027C, strain aat2, active compounds read low 0.962 | S. cerevisiae deletion strains, locus YLR039C, strain RIC1, active compounds read low 0.938 | S. cerevisiae deletion strains, locus YLR058C, strain SHM2, active compounds read low 0.985 | S. cerevisiae deletion strains, locus YLR102C, strain apc9, active compounds read low 0.959 | S. cerevisiae deletion strains, locus YLR113W, strain HOG1, active compounds read low 1.02 | S. cerevisiae deletion strains, locus YLR221C, strain rsa3, active compounds read low 0.968 | S. cerevisiae deletion strains, locus YLR258W, strain gsy2, active compounds read low 0.993 | S. cerevisiae deletion strains, locus YLR262C, strain YPT6 (second series), active compounds read low 1.01 | S. cerevisiae deletion strains, locus YLR262C, strain YPT6, active compounds read low 0.926 | S. cerevisiae deletion strains, locus YLR268W, strain sec22, active compounds read low 1 | S. cerevisiae deletion strains, locus YLR320W, strain mms22, active compounds read low 0.979 | S. cerevisiae deletion strains, locus YLR330W, strain CHS5, active compounds read low 0.977 | S. cerevisiae deletion strains, locus YLR342W, strain FKS1 (second series), active compounds read low 0.96 | S. cerevisiae deletion strains, locus YLR342W, strain FKS1, active compounds read low 0.981 | S. cerevisiae deletion strains, locus YLR357W, strain rsc2, active compounds read low 0.95 | S. cerevisiae deletion strains, locus YLR370C, strain arc18, active compounds read low 0.981 | S. cerevisiae deletion strains, locus YLR371W, strain rom2, active compounds read low 0.952 | S. cerevisiae deletion strains, locus YLR384C, strain iki3, active compounds read low 0.977 | S. cerevisiae deletion strains, locus YLR418C, strain cdc73, active compounds read low 1 | S. cerevisiae deletion strains, locus YML016C, strain PPZ1, active compounds read low 0.985 | S. cerevisiae deletion strains, locus YML032C, strain rad52, active compounds read low 0.955 | S. cerevisiae deletion strains, locus YML120C, strain ndi1, active compounds read low 0.978 | S. cerevisiae deletion strains, locus YML124C, strain tub3, active compounds read low 0.985 | S. cerevisiae deletion strains, locus YMR058W, strain fet3, active compounds read low 0.973 | S. cerevisiae deletion strains, locus YMR078C, strain ctf18, active compounds read low 0.986 | S. cerevisiae deletion strains, locus YMR125W, strain sto1, active compounds read low 0.938 | S. cerevisiae deletion strains, locus YMR129W, active compounds read low 0.987 | S. cerevisiae deletion strains, locus YMR205C, strain PFK2, active compounds read low 0.961 | S. cerevisiae deletion strains, locus YMR223W, strain ubp8, active compounds read low 0.97 | S. cerevisiae deletion strains, locus YMR231W, strain pep5, active compounds read low 0.988 | S. cerevisiae deletion strains, locus YMR263W, strain SAP30, active compounds read low 0.988 | S. cerevisiae deletion strains, locus YMR307W, strain GAS1, active compounds read low 1.1 | S. cerevisiae deletion strains, locus YNL067W, strain RPL9B, active compounds read low 0.982 | S. cerevisiae deletion strains, locus YNL071W, strain lat1, active compounds read low 0.988 | S. cerevisiae deletion strains, locus YNL128W, strain TEP1, active compounds read low 0.995 | S. cerevisiae deletion strains, locus YNL153C, strain GIM3, active compounds read low 0.999 | S. cerevisiae deletion strains, locus YNL183C, strain NPR1, active compounds read low 0.95 | S. cerevisiae deletion strains, locus YNL209W, strain ssb2, active compounds read low 0.982 | S. cerevisiae deletion strains, locus YNL233W, strain BNI4, active compounds read low 1 | S. cerevisiae deletion strains, locus YNL248C, strain rpa49, active compounds read low 0.968 | S. cerevisiae deletion strains, locus YNL250W, strain rad50, active compounds read low 0.968 | S. cerevisiae deletion strains, locus YNL271C, strain bni1, active compounds read low 0.975 | S. cerevisiae deletion strains, locus YNL298W, strain CLA4, active compounds read low 0.984 | S. cerevisiae deletion strains, locus YNL307C, strain MCK1, active compounds read low 0.985 | S. cerevisiae deletion strains, locus YNL322C, strain KRE1 (second series), active compounds read low 0.959 | S. cerevisiae deletion strains, locus YNL322C, strain KRE1, active compounds read low 0.98 | S. cerevisiae deletion strains, locus YNR049C, strain mso1, active compounds read low 0.972 | S. cerevisiae deletion strains, locus YNR052C, strain pop2, active compounds read low 0.98 | S. cerevisiae deletion strains, locus YOL006C, strain TOP1, active compounds read low 1.02 | S. cerevisiae deletion strains, locus YOL012C, strain htz1 0.901 | S. cerevisiae deletion strains, locus YOL147C, strain pex11, active compounds read low 0.988 | S. cerevisiae deletion strains, locus YOR001W, strain rrp6, active compounds read low 0.987 | S. cerevisiae deletion strains, locus YOR061W, strain CKA2, active compounds read low 0.98 | S. cerevisiae deletion strains, locus YOR069W, strain VPS5, active compounds read low 0.993 | S. cerevisiae deletion strains, locus YOR070C, strain gyp1, active compounds read low 0.984 | S. cerevisiae deletion strains, locus YOR080W, strain dia2, active compounds read low 0.965 | S. cerevisiae deletion strains, locus YOR083W, strain WHI5, active compounds read low 0.964 | S. cerevisiae deletion strains, locus YOR106W, strain vam3, active compounds read low 0.998 | S. cerevisiae deletion strains, locus YOR136W, strain idh2, active compounds read low 0.986 | S. cerevisiae deletion strains, locus YOR144C, strain elg1, active compounds read low 0.983 | S. cerevisiae deletion strains, locus YOR184W, strain ser1, active compounds read low 0.933 | S. cerevisiae deletion strains, locus YOR231W, strain MKK1, active compounds read low 1.03 | S. cerevisiae deletion strains, locus YOR265W, strain rbl2, active compounds read low 0.989 | S. cerevisiae deletion strains, locus YOR270C, strain vph1, active compounds read low 0.937 | S. cerevisiae deletion strains, locus YOR290C, strain snf2, active compounds read low 0.946 | S. cerevisiae deletion strains, locus YOR316C, strain cot1, active compounds read low 0.988 | S. cerevisiae deletion strains, locus YPL051W, strain arl3, active compounds read low 0.997 | S. cerevisiae deletion strains, locus YPL055C, strain LGE1, active compounds read low 0.984 | S. cerevisiae deletion strains, locus YPL078C, strain atp4, active compounds read low 0.986 | S. cerevisiae deletion strains, locus YPL106C, strain sse1, active compounds read low 0.953 | S. cerevisiae deletion strains, locus YPL240C, strain hsp82, active compounds read low 0.982 | S. cerevisiae deletion strains, locus YPL256C, strain CLN2, active compounds read low 1.03 | S. cerevisiae deletion strains, locus YPR119W, strain clb2, active compounds read low 0.979 | S. cerevisiae deletion strains, locus YPR141C, strain kar3, active compounds read low 0.988 | S. cerevisiae deletion strains, locus YPR163C, strain tif3, active compounds read low 0.988 | S. cerevisiae deletion strains, locus YPR167C, strain met16, active compounds read low 0.984 | S. cerevisiae deletion strains, strain wtn01, active compounds read low 0.971 | S. cerevisiae strains, strain wild type, active compounds read low 0.985
